Measured values published in PubChem BioAssay (NCI).
About 83,000 compounds went through this panel and 20% of them were active in at least one assay; those are over-represented in the sample as a whole.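 Testing used 96-well plates and a 48-hour single-concentration exposure. Example: -40 means 40% of the starting cells died.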 A number with no mark means an inactive call. The source made the active and inactive calls. The calls were made as follows: active = growth percent below 10; inactive = the rest.

Tested on: NCI-H460 lung
Experiment: NCI-60 one-dose screen, 48 h (100 = growth as untreated, 0 = no growth, -100 = all killed)
Conditions: 10 µM unless noted

SMILES	growth
Cc1ccc(Cc2cnc(NC(=O)c3ccc(/C=C4\SC(=S)N(C)C4=O)cc3)s2)cc1	39.6%
Cc1ccc(C(=O)CSc2nc3ccc(F)cc3c(=O)n2-c2ccc(Cl)cc2)cc1	22.4%
C[C@H](Nc1nc(NCCc2ccccc2)nc2ccccc12)c1ccccc1	-75.3% (active)
COc1cc(-c2ccc(/C=N/NC(=O)c3[nH]c4ccc(Br)cc4c3-c3ccccc3)s2)cc(OC)c1OC	75.7%
OCNc1ccc(-n2cnc3cc(-c4ccc(O)cc4)ccc32)cc1C(F)(F)F	9.72% (active)
COc1cc(OC)cc(C(=O)Nc2cccc(-c3cn(-c4ccc(S(N)(=O)=O)cc4)nn3)c2)c1	82.8%
COc1ccc2[nH]c(O)c(N=NC(=O)COc3ccc(NC(=O)Nc4ccccc4)cc3)c2c1	48.7%
Cc1ccc2c(N)c(C(=O)Nc3ccc(OC(F)(F)F)cc3)sc2n1	77.8%
COc1cc(/C=C/C(=O)c2ccc(C)cc2)ccc1Oc1nc(Nc2ccc(F)cc2)nc(N(C)C)n1	34.4%
N#Cc1c(NCc2ccccc2)n[nH]c1Nc1ccccc1	44.2%
CC(C)c1sc(NC(=O)c2cc(NC(=O)c3cc(NC(=O)c4cscn4)cn3C)cn2C)nc1C(=O)NCCCN(C)C	89.9%
CCOc1ccc(C(=O)NC(=S)Nc2ccc(S(N)(=O)=O)cc2)cc1	102% [100 µM]
Nc1cccc(SCc2cc3ccccc3[nH]c2=O)c1	20%
CC1=C(C(=O)c2ccccc2)C(c2ccc(-n3cncn3)cc2)n2c(nc3ccccc32)N1 (stereo not drawn)	80.5%
O=C(c1ccc(OCCN2CCOCC2)cc1)C1[C@H](c2ccc(Cl)cc2)[C@@H](c2ccccc2)NC12C(=O)Nc1ccc(Cl)cc12 (stereo partly drawn)	10.1%
CCCCCCCCc1ccc(S(=O)(=O)Nc2ccc(CC)cc2C(=O)O)cc1	96.7%
COc1cc2oc(-c3cccc(C(=O)Nc4cccc([N+](=O)[O-])c4)c3)cc(=O)c2c(OC)c1OC	32.3%
C=C1CC[C@@H]2[C@]3(C)COC(c4ccccc4)O[C@@H]3CC[C@@]2(C)[C@@H]1C/C=C1/C(=O)OCC1OC(C)=O (stereo partly drawn)	15.1%
C=C1CC[C@@H]2[C@]3(C)COC(c4cn[nH]c4-c4ccc(C)cc4)O[C@@H]3CC[C@@]2(C)[C@@H]1C/C=C1/C(=O)OCC1O (stereo partly drawn)	67%
CC(C)CSc1nc(NCCc2c[nH]c3ccccc23)c(C#N)c(-c2ccc(Cl)cc2)n1	30.3%
NS(=O)(=O)c1ccc(-n2cc(-c3cccc(NC(=O)c4cc(Cl)cc(Cl)c4)c3)nn2)cc1	43.7%
C=C1CCC2C3(C)COC(c4ccc(F)cc4)OC3CCC2(C)C1C/C=C1/C(=O)OCC1O (stereo not drawn)	-39% (active)
CCN1C(=O)/C(=N\N=C(/C)c2ccc3c(c2)Nc2ccccc2S3)c2cc(Cl)ccc21	63.4%
N#Cc1c(-c2cccc3ccccc23)cc(-c2cccc(OCC(=O)O)c2)[nH]c1=O	101%
O=C(COc1ccc(NC(=O)Nc2ccccc2)cc1)N=Nc1c(O)[nH]c2ccc([N+](=O)[O-])cc12	49.1%

Tested on: HOP-92 NSCLC
Experiment: as above
Conditions: 10 µM unless noted

SMILES	growth
O=c1[nH]n(C(=S)N/N=C/c2ccccc2Cl)c(=O)c2ccccc12	-0.742% (active)
Cn1cc(-c2nnc(N)nc2-c2c[nH]c3ccc(F)cc23)c2cccnc21	92.8%
CN1CCN(Cc2ccc(C(=O)Nc3cccc(C#Cc4cccc5[nH]nc(N)c45)c3)cc2C(F)(F)F)CC1	-87.7% (active)
Cc1ccccc1[C@H]1C(C(=O)c2ccc(Cl)cc2)C2(N[C@@H]1c1ccccc1)C(=O)Nc1ccc(Br)cc12 (stereo partly drawn)	-21.3% (active)
N#Cc1c(-c2cccc(Cl)c2Cl)cc(-c2ccc3ccccc3c2)[nH]c1=O	-16.6% (active)
NS(=O)(=O)c1ccc(-n2cc(-c3cccc(NC(=O)c4cc(C(F)(F)F)cc(C(F)(F)F)c4)c3)nn2)cc1	-16.9% (active)
COc1ccc(C(=O)/C=C/c2ccccc2Cl)cc1S(N)(=O)=O	102%
O=C(/C=C/c1cccc(OCc2ccc(F)cc2)c1)c1nc2ccccc2[nH]1	27.5%
Cc1cc(=O)oc2cc(OCCCOc3ccc(/C=C/C(=O)Nc4ccccc4N)cc3)ccc12	43.4%
S=C(Nc1ccc(OCc2nc3ccccc3[nH]2)cc1)NC1CCCCC1	109%
N#Cc1c(-c2ccccc2Cl)cc(-c2c[nH]c3ccccc23)[nH]c1=O	44.9%
CC1=C(C(=O)OCc2ccccc2)C(c2c(O)cc(O)cc2O)n2c(nc3ccccc32)N1 (stereo not drawn)	83.1%
CCOc1ccc(-c2c(C#N)c(-c3ccc(Cl)cc3)nc3n[nH]c(-c4ccc(Cl)cc4)c23)cc1OC	36.7%
Cc1ccc(Cc2cnc(NC(=O)c3ccc(/C=C4\SC(=S)N(C)C4=O)cc3)s2)cc1	48.4%
Cc1ccc(C(=O)CSc2nc3ccc(F)cc3c(=O)n2-c2ccc(Cl)cc2)cc1	-2.96% (active)
C[C@H](Nc1nc(NCCc2ccccc2)nc2ccccc12)c1ccccc1	-81.1% (active)
COc1cc(-c2ccc(/C=N/NC(=O)c3[nH]c4ccc(Br)cc4c3-c3ccccc3)s2)cc(OC)c1OC	69.7%
OCNc1ccc(-n2cnc3cc(-c4ccc(O)cc4)ccc32)cc1C(F)(F)F	65.1%
COc1cc(OC)cc(C(=O)Nc2cccc(-c3cn(-c4ccc(S(N)(=O)=O)cc4)nn3)c2)c1	24.2%

SMILES	growth
COc1ccc2[nH]c(O)c(N=NC(=O)COc3ccc(NC(=O)Nc4ccccc4)cc3)c2c1	-9.25% (active)
Cc1ccc2c(N)c(C(=O)Nc3ccc(OC(F)(F)F)cc3)sc2n1	59.1%
COc1cc(/C=C/C(=O)c2ccc(C)cc2)ccc1Oc1nc(Nc2ccc(F)cc2)nc(N(C)C)n1	52.7%
N#Cc1c(NCc2ccccc2)n[nH]c1Nc1ccccc1	62.3%
CC(C)c1sc(NC(=O)c2cc(NC(=O)c3cc(NC(=O)c4cscn4)cn3C)cn2C)nc1C(=O)NCCCN(C)C	-22.9% (active)
CCOc1ccc(C(=O)NC(=S)Nc2ccc(S(N)(=O)=O)cc2)cc1	87.9% [100 µM]
Nc1cccc(SCc2cc3ccccc3[nH]c2=O)c1	74.6%
CC1=C(C(=O)c2ccccc2)C(c2ccc(-n3cncn3)cc2)n2c(nc3ccccc32)N1 (stereo not drawn)	76.1%
O=C(c1ccc(OCCN2CCOCC2)cc1)C1[C@H](c2ccc(Cl)cc2)[C@@H](c2ccccc2)NC12C(=O)Nc1ccc(Cl)cc12 (stereo partly drawn)	-11.8% (active)
CCCCCCCCc1ccc(S(=O)(=O)Nc2ccc(CC)cc2C(=O)O)cc1	71%
COc1cc2oc(-c3cccc(C(=O)Nc4cccc([N+](=O)[O-])c4)c3)cc(=O)c2c(OC)c1OC	6.73% (active)
C=C1CC[C@@H]2[C@]3(C)COC(c4ccccc4)O[C@@H]3CC[C@@]2(C)[C@@H]1C/C=C1/C(=O)OCC1OC(C)=O (stereo partly drawn)	-36.3% (active)
C=C1CC[C@@H]2[C@]3(C)COC(c4cn[nH]c4-c4ccc(C)cc4)O[C@@H]3CC[C@@]2(C)[C@@H]1C/C=C1/C(=O)OCC1O (stereo partly drawn)	-9.12% (active)
CC(C)CSc1nc(NCCc2c[nH]c3ccccc23)c(C#N)c(-c2ccc(Cl)cc2)n1	36.3%
NS(=O)(=O)c1ccc(-n2cc(-c3cccc(NC(=O)c4cc(Cl)cc(Cl)c4)c3)nn2)cc1	98.4%
C=C1CCC2C3(C)COC(c4ccc(F)cc4)OC3CCC2(C)C1C/C=C1/C(=O)OCC1O (stereo not drawn)	-43.7% (active)
CCN1C(=O)/C(=N\N=C(/C)c2ccc3c(c2)Nc2ccccc2S3)c2cc(Cl)ccc21	29.8%
N#Cc1c(-c2cccc3ccccc23)cc(-c2cccc(OCC(=O)O)c2)[nH]c1=O	98.6%
O=C(COc1ccc(NC(=O)Nc2ccccc2)cc1)N=Nc1c(O)[nH]c2ccc([N+](=O)[O-])cc12	-72.4% (active)
